This is part of a sample that, as a whole, favours compounds with a hit. Of some 79,000 tested, about 15% had one in any assay. Activity calls are given as the source filed them. Cut-off read from the data, not from the text of the source: active = growth inhibition above about 70%; inactive = the rest.
Legend:
[1] = NCI Yeast Anticancer Drug Screen. Data for the rad50EPP+ strain (AID 151);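 note: 0% = growth of vehicle-treated control cultures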; conditions: S. cerevisiae rad50 mutant strain, stronger effect = higher value
How it was run: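 Growth inhibition read against vehicle controls in rad50EPP+ yeast, a strain altered in DNA damage repair, after compound exposure.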

[2] = NCI Yeast Anticancer Drug Screen. Data for the mgt1 strain (AID 153); conditions: S. cerevisiae mgt1 mutant growth inhibition, stronger effect = higher value
How it was run: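 mgt1 yeast grown with test compound; read-out is growth inhibition versus vehicle-treated cultures.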

[3] = NCI Yeast Anticancer Drug Screen. Data for the rad50 strain (AID 155);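 note: 0% = growth of vehicle-only cultures of the same strain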; conditions: S. cerevisiae rad50 strain growth inhibition, stronger effect = higher value
How it was run: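 Genetically altered yeast (DNA repair pathway); compound treatment; growth inhibition vs vehicle ctrl.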

[4] = NCI Yeast Anticancer Drug Screen. Data for the mec2-1 strain (AID 157); conditions: S. cerevisiae mec2-1 strain, stronger effect = higher value
How it was run: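 Yeast mec2-1 mutant treated with compound. Readout: growth inhibition vs vehicle controls.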

[5] = NCI Yeast Anticancer Drug Screen. Data for the rad14 strain (AID 159);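 note: 0% = growth of vehicle-treated control cultures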; conditions: S. cerevisiae rad14 strain growth inhibition, stronger effect = higher value
How it was run: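 Test compounds were applied to a repair-deficient yeast strain. Its growth was then compared with that of cultures given vehicle alone, and inhibition was expressed relative to those controls.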

[6] = NCI Yeast Anticancer Drug Screen. Data for the sgs1 mgt1 strain (AID 161);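 note: 0% = growth of cultures given vehicle only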; conditions: S. cerevisiae sgs1 mgt1 strain, stronger effect = higher value
How it was run: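 Inhibition of yeast growth, normalised to vehicle-treated controls, is reported for a strain bearing genetic alterations in DNA damage repair.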

[7] = NCI Yeast Anticancer Drug Screen. Data for the CLN2oe strain (AID 163);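 note: 0% = growth of vehicle-only control cultures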; conditions: S. cerevisiae CLN2oe strain, stronger effect = higher value
How it was run: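 Read-out: yeast growth inhibition, expressed relative to vehicle-only controls. The strain bears an engineered cell-cycle alteration.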

[8] = NCI Yeast Anticancer Drug Screen. Data for the cln2 rad14 strain (AID 165);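 note: 0% = growth equal to vehicle treated cultures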; conditions: S. cerevisiae cln2 rad14 strain, stronger effect = higher value
How it was run: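 cln2 rad14 yeast strain; compound exposure; growth inhibition read vs vehicle controls.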

[9] = NCI Yeast Anticancer Drug Screen. Data for the bub3 strain (AID 167); conditions: S. cerevisiae bub3 mutant strain, stronger effect = higher value
How it was run: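 Yeast carrying a defined mutation is treated with each compound, and growth is compared with that of vehicle-exposed cells to give inhibition.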

[10] = NCI Yeast Anticancer Drug Screen. Data for the wt2 strain (AID 169);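 note: 0% = growth of vehicle-treated yeast cultures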; conditions: S. cerevisiae wt2 strain growth inhibition, stronger effect = higher value
How it was run: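 Read-out: growth inhibition versus vehicle-treated control cultures after compound exposure of the yeast strain.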

[11] = NCI Yeast Anticancer Drug Screen. Data for the mlh1 strain (AID 171);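 note: 0% = growth of vehicle-treated control cultures of the same strain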; conditions: S. cerevisiae mlh1 strain growth inhibition, stronger effect = higher value
How it was run: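 Read-out: growth inhibition versus vehicle controls. Strain: engineered yeast with a defined DNA repair or cell cycle defect, compound-treated.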

[12] = NCI Yeast Anticancer Drug Screen. Data for the sgs1 strain (AID 173);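 note: 0% = growth of vehicle-only control cultures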; conditions: S. cerevisiae sgs1 mutant, stronger effect = higher value
How it was run: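 Read-out: yeast growth inhibition relative to vehicle controls, following compound exposure of a strain with a defined DNA repair/cell cycle alteration.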

[13] = NCI Yeast Anticancer Drug Screen. Data for the mlh1 rad18 strain (AID 175); conditions: S. cerevisiae mlh1 rad18 strain growth inhibition, stronger effect = higher value
How it was run: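 Yeast w/ defined DNA-repair lesions; compound exposure; growth vs vehicle controls → % inhibition.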

[14] = NCI Yeast Anticancer Drug Screen. Data for the rad18 strain (AID 177); conditions: S. cerevisiae rad18 mutant growth inhibition, stronger effect = higher value
How it was run: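 Readout: growth inhibition vs vehicle controls. Cells: genetically altered yeast strain, DNA repair defect.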

[15] = NCI Yeast Anticancer Drug Screen. Data for the wt1 strain (AID 149);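 note: 0% = growth of vehicle-treated wt1 cultures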; conditions: S. cerevisiae wt1 strain (SPY 50644) growth inhibition, stronger effect = higher value
How it was run: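 wt1 yeast, compound-treated; % growth inhibition vs vehicle control.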

[16] = at 5.0 µM (retest, dose inferred, filed as 0.5)
[17] = at 50.0 µM (retest, dose inferred, filed as 5.0)

Measured: growth inhibition

O=S(=O)(O)c1ccc2c(N=Nc3c(O)ccc4ccccc34)cccc2c1
active: [3]; at 33.0 µM 71% | [3]; [17] 82% | [3]; at 50.0 µM 91.8% | [3]; at 100.0 µM 85% | [4]; at 50.0 µM 83.3% | [4]; at 100.0 µM 84% | [5]; at 100.0 µM 80% | [6]; [17] 70% | [6]; at 50.0 µM 83.2% | [7]; at 100.0 µM 74% | [9]; at 50.0 µM 93.8% | [9]; at 100.0 µM 75% | [10]; at 100.0 µM 74% | [11]; at 100.0 µM 70% | [12]; at 100.0 µM 77% | [13]; [17] 80% | [13]; at 50.0 µM 87.9% | [14]; at 11.0 µM 77% | [14]; at 33.0 µM 87% | [14]; at 100.0 µM 92%
inactive: [1]; at 1.2 µM -3% | [1]; at 3.7 µM -1% | [1]; at 11.0 µM 17% | [1]; at 33.0 µM 35% | [1]; at 100.0 µM 39% | [2]; at 1.2 µM 0% | [2]; at 3.7 µM 0% | [2]; at 11.0 µM 12% | [2]; at 33.0 µM 37% | [2]; at 100.0 µM 66% | [3]; at 1.2 µM 4% | [3]; at 3.7 µM 14% | [3]; [16] 26% | [3]; at 11.0 µM 56% | [4]; at 1.2 µM 1% | [4]; at 3.7 µM 6% | [4]; [16] 3% | [4]; at 11.0 µM 20% | [4]; at 33.0 µM 38% | [4]; [17] 48% | [5]; at 1.2 µM 1% | [5]; at 3.7 µM 1% | [5]; at 11.0 µM 20% | [5]; at 33.0 µM 40% | [6]; [16] -1% | [7]; at 1.2 µM -1% | [7]; at 3.7 µM -4% | [7]; at 11.0 µM -3% | [7]; at 33.0 µM 14% | [8]; [16] 0% | [8]; [17] -11% | [8]; at 50.0 µM 32.5% | [9]; at 1.2 µM -2% | [9]; at 3.7 µM -1% | [9]; [16] 0% | [9]; at 11.0 µM 23% | [9]; at 33.0 µM 59% | [9]; [17] 55% | [10]; at 1.2 µM -1% | [10]; at 3.7 µM 0% | [10]; at 11.0 µM 13% | [10]; at 33.0 µM 37% | [11]; at 1.2 µM 4% | [11]; at 3.7 µM 4% | [11]; at 11.0 µM 17% | [11]; at 33.0 µM 4% | [12]; at 1.2 µM 2% | [12]; at 3.7 µM 11% | [12]; at 11.0 µM 47% | [12]; at 33.0 µM 67% | [13]; [16] 9% | [14]; at 1.2 µM 4% | [14]; at 3.7 µM 33%

O=C(Nc1ccn(C2CC(O)C(COC(c3ccccc3)(c3ccccc3)c3ccccc3)O2)c(=O)n1)c1ccccc1 (stereo not drawn)
inactive: [1]; at 1.2 µM -26% | [1]; at 3.7 µM -10% | [1]; at 11.0 µM -9% | [1]; at 33.0 µM 10% | [1]; at 100.0 µM -15% | [2]; at 1.2 µM -22% | [2]; at 3.7 µM 14% | [3]; at 1.2 µM -44% | [3]; at 3.7 µM 20% | [3]; at 50.0 µM 43.2% | [4]; at 1.2 µM -43% | [4]; at 3.7 µM -1% | [4]; [16] 64% | [5]; at 1.2 µM -32% | [5]; at 3.7 µM 9% | [6]; [16] 50% | [6]; at 50.0 µM 37.6% | [7]; at 1.2 µM -15% | [7]; at 3.7 µM 36% | [9]; at 1.2 µM -34% | [9]; at 3.7 µM -11% | [11]; at 1.2 µM -43% | [11]; at 3.7 µM -19% | [12]; at 1.2 µM 6% | [12]; at 3.7 µM 3% | [14]; at 1.2 µM -35% | [14]; at 3.7 µM 21%
active: [2]; at 11.0 µM 81% | [2]; at 33.0 µM 82% | [2]; at 100.0 µM 79% | [3]; [16] 85% | [3]; at 11.0 µM 89% | [3]; at 33.0 µM 87% | [3]; [17] 94% | [3]; at 100.0 µM 83% | [4]; at 11.0 µM 91% | [4]; at 33.0 µM 91% | [4]; [17] 83% | [4]; at 50.0 µM 97.6% | [4]; at 100.0 µM 88% | [5]; at 11.0 µM 78% | [5]; at 33.0 µM 81% | [5]; at 100.0 µM 78% | [6]; [17] 94% | [7]; at 11.0 µM 96% | [7]; at 33.0 µM 94% | [7]; at 100.0 µM 92% | [9]; [16] 89% | [9]; at 11.0 µM 81% | [9]; at 33.0 µM 84% | [9]; [17] 95% | [9]; at 50.0 µM 81.5% | [9]; at 100.0 µM 82% | [11]; at 11.0 µM 74% | [11]; at 33.0 µM 79% | [11]; at 100.0 µM 74% | [12]; at 11.0 µM 84% | [12]; at 33.0 µM 85% | [12]; at 100.0 µM 79% | [13]; [16] 87% | [13]; [17] 95% | [13]; at 50.0 µM 94.8% | [14]; at 11.0 µM 86% | [14]; at 33.0 µM 85% | [14]; at 100.0 µM 83%

CN(C)/N=N/c1nc[nH]c1C(N)=O
active: [15]; at 100.0 µM 88% | [3]; at 100.0 µM 97% | [4]; at 100.0 µM 98% | [5]; at 100.0 µM 98% | [7]; at 100.0 µM 99% | [9]; at 100.0 µM 96% | [10]; at 100.0 µM 98% | [11]; at 100.0 µM 97% | [12]; at 100.0 µM 98% | [14]; at 100.0 µM 98%
inactive: [15]; at 1.2 µM 0% | [15]; at 3.7 µM -1% | [15]; at 11.0 µM -3% | [15]; at 33.0 µM -1% | [1]; at 1.2 µM -3% | [1]; at 3.7 µM -2% | [1]; at 11.0 µM 0% | [1]; at 33.0 µM 8% | [1]; at 100.0 µM 32% | [3]; at 1.2 µM -2% | [3]; at 3.7 µM 0% | [3]; at 11.0 µM 7% | [3]; at 33.0 µM 20% | [4]; at 1.2 µM 0% | [4]; at 3.7 µM 0% | [4]; at 11.0 µM 1% | [4]; at 33.0 µM 5% | [5]; at 1.2 µM -2% | [5]; at 3.7 µM -2% | [5]; at 11.0 µM 0% | [5]; at 33.0 µM -1% | [7]; at 1.2 µM 1% | [7]; at 3.7 µM 2% | [7]; at 11.0 µM 0% | [7]; at 33.0 µM 0% | [9]; at 1.2 µM 2% | [9]; at 3.7 µM 1% | [9]; at 11.0 µM -2% | [9]; at 33.0 µM 46% | [10]; at 1.2 µM -5% | [10]; at 3.7 µM -1% | [10]; at 11.0 µM -2% | [10]; at 33.0 µM -2% | [11]; at 1.2 µM -2% | [11]; at 3.7 µM -2% | [11]; at 11.0 µM 0% | [11]; at 33.0 µM 0% | [12]; at 1.2 µM -1% | [12]; at 3.7 µM -2% | [12]; at 11.0 µM 1% | [12]; at 33.0 µM 6% | [14]; at 1.2 µM -3% | [14]; at 3.7 µM 0% | [14]; at 11.0 µM 8% | [14]; at 33.0 µM 42%

— PubChem BioAssay (NCI)
